Experimental data reported in PubChem BioAssay AID745 (Emory University Molecular Libraries Screening Center, 2007).
Hit rate of the full screen: of about 33,000 compounds, about 40 (0.1%) were called active. Rule as the data show it: active = z-score below about -3; inactive = the rest. For the sample, actives were picked, then their nearest neighbours and some compounds at random.

Assay: inhibitors of measles virus growth in cells, primary screen, measles RdRp inhibitor project, cell-based, single point, HTS (AID 745)
Settings: infected Vero cells, GFP fluorescence, 64 h; hits give low values

z-score, inactive:
CCOCCOC(=O)C1=C(C)NC(=O)NC1c1cccc([N+](=O)[O-])c1 (stereo not given) 4.15
O=C(NCCN1CCOCC1)c1cc(Sc2cccc(Cl)c2)nc2ccccc12 0.36
CC(=O)NC1=NN(C(C)=O)C(c2ccc3c(c2)OCO3)S1 (stereo not given) -0.09
COc1ccc(OC)c2[nH]c(=O)c(CCNC(=O)c3ccccc3I)cc12 -0.19
Cc1ccccc1C(=O)Nc1cccc(F)c1 1.39
O=C(Cc1c(C(=O)O)[nH]c2ccc(Cl)cc12)NCc1ccc2c(c1)OCO2 1.5
O=C(N1CCCc2ccccc21)C12CC3CC(CC(C3)C1)C2 -0.74
Cc1ccccc1NC(=O)CC1Sc2ccccc2NC1=O (stereo not given) -0.07
Cc1c(C(=O)Nc2cccc(Cl)c2)oc2ccc(S(=O)(=O)N3CCOCC3)cc12 -0.46
Cn1c(=O)c(Cl)c(O)c2ccccc21 0.2
Cc1ccc(NCc2ccccc2CO)cc1 -0.53
Cc1ccc(S(=O)(=O)N2CCCCCC2)cc1C(=O)Nc1ccc(Br)cc1 -0.48
Cc1cccc(NC(=O)c2c(NC(=O)c3ccncc3)sc3c2CCC(C(C)(C)C)C3)c1 (stereo not given) -0.43
COCCNC(=O)c1ccc(N2CC3CC(C2)c2cccc(=O)n2C3)c(NC(=O)c2cc3ccccc3oc2=O)c1 (stereo not given) 0.89
O=C(Nc1c2c(nn1-c1ccc(F)cc1)CS(=O)(=O)C2)c1ccccc1Cl -1.44
CC(C)c1ccc(NC(=O)c2ccc(NC3CCCC(C)C3C)c([N+](=O)[O-])c2)cc1 (stereo not given) -0.26
Cc1cc(C)cc(-n2nc3c(c2NC(=O)CCCCl)CSC3)c1 -0.91
CCCC12CN3CC(C)(CN(C1)C3c1ccccc1Cl)C2=O (stereo not given) -0.48
COc1cc(CNc2ccc3[nH]c(=O)[nH]c3c2)ccc1OCc1cccs1 -1.62
Cc1ccc(S(=O)(=O)N2N=C(c3ccccc3)CC2c2ccccc2Cl)cc1 (stereo not given) 0.52
CCOC(=O)c1c(C)nc2c(C#N)c(C)n(-c3ccccc3)c2c1-c1ccc(Br)cc1 3.74
Cc1cc(C(=O)NCCCN=C2NS(=O)(=O)c3ccccc32)c2ccccc2n1 1.11
S=c1[nH]c(-c2ccc(Cl)cc2)cn1-c1cccc(Cl)c1 -0.55
O=C(COC(=O)c1ccc(N2C(=O)c3ccccc3C2=O)cc1)c1ccc(Cl)cc1 -1.36
COc1ccc(Cl)cc1NC(=O)CSc1nc2cc(OC)c(OC)cc2c2nc(C)nn12 -0.11
